Test results published in PubChem BioAssay (NCATS).
Values joined by “and” are separate entries in the source; they are usually repeats but may differ in a detail not shown here. Equal entries are not always repeated. Results filed as inconclusive are left out. Active and inactive are the calls of the source. The call rests on the fitted dose curve; in most records, active means well fitted curve in the direction sought with a large enough effect; inconclusive means small, poorly fitted or top-dose-only effect, or another doubt; inactive means no such curve, though single readings can be large; an effect the other way counts as inactive or inconclusive.

What was measured:
[1] = qHTS of pediatric cancer cell lines to identify multiple opportunities for drug repurposing: Primary screen for BT-37 cells (AID 1347094); further: potency means the concentration at half of the fitted maximal effect
Method in brief: (§1)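 500-1,000 cells/well; 5 h pre-incubation 37 °C/5% CO2; compound pinned; 48 h; CellTiter-Glo, 15 min RT; luminescence. MIPE 11-pt from 0.78 nM, NPC 8-pt from 0.59 nM final. Bortezomib 2.3 µM final as positive control.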

[2] = qHTS of pediatric cancer cell lines to identify multiple opportunities for drug repurposing: Primary screen for U-2 OS cells (AID 1347096); further: nearly all actives have a fitted effect of over 50% in size
Method in brief: (§2)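 Cells (500-1,000/well) in growth media were settled 5 h at 37 degrees C, then given compounds for 48 h. Viability was read as CellTiter-Glo luminescence. Primary runs used MIPE at 11 points (0.78 nM-46 µM) and NPC at 8 points (0.59 nM-46 µM); follow-ups used 11 points.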

[3] = qHTS of pediatric cancer cell lines to identify multiple opportunities for drug repurposing: Primary screen for Saos-2 cells (AID 1347097); further: nearly all actives have a fitted effect of over 40% in size; further: potency means the concentration at half of the fitted maximal effect
Method in brief: as §1

[4] = qHTS of pediatric cancer cell lines to identify multiple opportunities for drug repurposing: Primary screen for SK-N-SH cells (AID 1347098); further: nearly all actives have a fitted effect of over 65% in size; further: potency means the concentration at half of the fitted maximal effect
Method in brief: (§3)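 Cells (500-1,000/well) rested 5 h, then received compounds for 48 h; metabolically active cells were measured by CellTiter-Glo luminescence. Final concentrations spanned up to 46 µM (MIPE, 11-point) or 0.59 nM-46 µM (NPC, 8-point) in primary screens, 11-point in follow-ups.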

[5] = qHTS of pediatric cancer cell lines to identify multiple opportunities for drug repurposing: Primary screen for NB1643 cells (AID 1347099); further: nearly all actives have a fitted effect of over 50% in size; further: potency means the concentration at half of the fitted maximal effect
Method in brief: as §1

[6] = qHTS of pediatric cancer cell lines to identify multiple opportunities for drug repurposing: Primary screen for LAN-5 cells (AID 1347100); further: potency means the concentration at half of the fitted maximal effect
Method in brief: as §2

[7] = qHTS of pediatric cancer cell lines to identify multiple opportunities for drug repurposing: Primary screen for BT-12 cells (AID 1347101); further: nearly all actives have a fitted effect of over 25% in size; further: potency means the concentration at half of the fitted maximal effect
Method in brief: as §3

[8] = qHTS of pediatric cancer cell lines to identify multiple opportunities for drug repurposing: Primary screen for Rh18 cells (AID 1347102); further: nearly all actives have a fitted effect of over 65% in size
Method in brief: as §2

[9] = qHTS of pediatric cancer cell lines to identify multiple opportunities for drug repurposing: Primary screen for OHS-50 cells (AID 1347103); further: nearly all actives have a fitted effect of over 40% in size; further: potency means the concentration at half of the fitted maximal effect
Method in brief: as §3

[10] = qHTS of pediatric cancer cell lines to identify multiple opportunities for drug repurposing: Primary screen for RD cells (AID 1347104); further: nearly all actives have a fitted effect of over 55% in size; further: potency means the concentration at half of the fitted maximal effect
Method in brief: as §1

[11] = qHTS of pediatric cancer cell lines to identify multiple opportunities for drug repurposing: Primary screen for MG 63 (6-TG R) cells (AID 1347105); further: nearly all actives have a fitted effect of over 50% in size; further: potency means the concentration at half of the fitted maximal effect
Method in brief: as §1

[12] = qHTS of pediatric cancer cell lines to identify multiple opportunities for drug repurposing: Primary screen for control Hh wild type fibroblast cells (AID 1347106); further: nearly all actives have a fitted effect of over 55% in size; further: potency means the concentration at half of the fitted maximal effect
Method in brief: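 Viability after 48 h compound treatment at 37C, 500-1,000 cells/well, read as ATP luminescence with CellTiter-Glo. Primary screens used 11-point (MIPE, 0.78 nM-46 µM) or 8-point (NPC, 0.59 nM-46 µM) final concentrations; follow-up screens used 11-point dilutions.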

[13] = qHTS of pediatric cancer cell lines to identify multiple opportunities for drug repurposing: Primary screen for Rh30 cells (AID 1347107); further: nearly all actives have a fitted effect of over 75% in size; further: potency means the concentration at half of the fitted maximal effect
Method in brief: as §2

[14] = qHTS of pediatric cancer cell lines to identify multiple opportunities for drug repurposing: Primary screen for Rh41 cells (AID 1347108); further: nearly all actives have a fitted effect of over 70% in size; further: potency means the concentration at half of the fitted maximal effect
Method in brief: as §1

[15] = qHTS of pediatric cancer cell lines to identify multiple opportunities for drug repurposing: Primary screen for NB-EBc1 cells (AID 1347095)
Method in brief: as §1

[16] = qHTS of pediatric cancer cell lines to identify multiple opportunities for drug repurposing: Confirmatory screen for NB1643 cells (AID 1347109); further: potency means the concentration at half of the fitted maximal effect; nearly all actives have a fitted effect of over 45% in size
Method in brief: as §2

[17] = qHTS of pediatric cancer cell lines to identify multiple opportunities for drug repurposing: Confirmatory screen for A673 cells (AID 1347110);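 further: potency means the concentration at half of the fitted maximal effect; cells exposed to compound for 48 h before the viability read; nearly all actives have a fitted effect of over 65% in size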
Method in brief: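 Cells plated at 500-1,000/well were treated five hours later with multi-point dilutions up to 46 µM final. After two days, CellTiter-Glo was added and luminescence read.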

[18] = qHTS of pediatric cancer cell lines to identify multiple opportunities for drug repurposing: Confirmatory screen for SK-N-MC cells (AID 1347111);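 further: potency means the concentration at half of the fitted maximal effect; cells exposed to compound for 48 h before the readout; nearly all actives have a fitted effect of over 70% in size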
Method in brief: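 Metabolically active cells were quantified by ATP-dependent luminescence (CellTiter-Glo, 15 min at room temperature) following 48 h treatment. Cells had been plated at 500-1,000 per well and settled for 5 h beforehand.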

[19] = qHTS of pediatric cancer cell lines to identify multiple opportunities for drug repurposing: Confirmatory screen for BT-12 cells (AID 1347112); further: potency means the concentration at half of the fitted maximal effect; nearly all actives have a fitted effect of over 55% in size
Method in brief: as §2

[20] = qHTS of pediatric cancer cell lines to identify multiple opportunities for drug repurposing: Confirmatory screen for LAN-5 cells (AID 1347113); further: potency means the concentration at half of the fitted maximal effect; nearly all actives have a fitted effect of over 65% in size
Method in brief: as §2

Measured: Potency

CCN(CC)C(=O)N[C@@H]1C=C2c3cccc4[nH]cc(c34)C[C@@H]2N(C)C1
inactive: [1] | [2] | [3] | [4] | [5] | [6] | [7] | [8] | [9] | [10] | [11] | [12] | [13] | [14]

CNCC(O)c1ccc(O)cc1 (stereo not drawn)
inactive: [1] | [2] | [3] | [5] | [6] | [7] | [8] | [9] | [10] | [11] | [12] | [13] | [14]

C=C1CC[C@@]2(O)[C@H]3Cc4ccc(O)c5c4[C@@]2(CCN3CC2CC2)[C@H]1O5
inactive: [1] | [2] | [3] | [4] | [5] | [6] | [7] | [9] | [10] | [11] | [12] | [13] | [14]

Oc1cc(Cl)ccc1Oc1ccc(Cl)cc1Cl
active: [1] 40.9 µM | [3] 24.8 µM and 26.6 µM | [4] 11.4 µM and 27.3 µM | [5] 35.1 µM | [7] 20.5 µM | [9] 28.9 µM | [10] 39.4 µM and 23.7 µM | [11] 24.8 µM
inactive: [2] | [12] | [13]

O=C1CC[C@@]2(O)[C@H]3Cc4ccc(O)c5c4[C@@]2(CCN3CC2CC2)[C@H]1O5
inactive: [1] | [2] | [3] | [6] | [7] | [9] | [10] | [11] | [12] | [13] | [14]

NCC(O)c1ccc(O)cc1 (stereo not drawn)
inactive: [1] | [2] | [3] | [4] | [5] | [6] | [7] | [8] | [9] | [10] | [11] | [12] | [13] | [14]

CN1CCN(C(=O)O[C@H]2c3nccnc3C(=O)N2c2ccc(Cl)cn2)CC1
inactive: [1] | [2] | [3] | [5] | [6] | [7] | [9] | [10] | [11] | [12] | [13] | [14]

CC(O)(CS(=O)(=O)c1ccc(F)cc1)C(=O)Nc1ccc(C#N)c(C(F)(F)F)c1 (stereo not drawn)
active: [3] 23.5 µM | [5] 3.32 µM | [10] 5.9 µM | [11] 3.72 µM | [13] 3.72 µM | [14] 3.72 µM
inactive: [1] | [2] | [8]

CC1=C2C[C@@H]3[C@@H](CC=C4C[C@@H](O)CC[C@@]43C)[C@@H]2CC[C@]12O[C@H]1C[C@H](C)CN[C@H]1[C@H]2C
active: [4] 6.07 µM | [9] 30.6 µM
inactive: [1] | [2] | [3] | [5] | [6] | [8] | [10] | [11] | [12]

CC[C@@H](CO)NC(=O)[C@@H]1C=C2c3cccc4c3c(cn4C)C[C@H]2N(C)C1
inactive: [1] | [15] | [2] | [3] | [8] | [9] | [10] | [12] | [13] | [14]

CC[N+](CC)(CC)CC
inactive: [1] | [2] | [3] | [4] | [5] | [6] | [7] | [8] | [9] | [10] | [11] | [12] | [13] | [14]

C=CCN1CC[C@]23c4c5ccc(O)c4O[C@H]2C(=O)CC[C@@]3(O)[C@H]1C5
inactive: [1] | [2] | [3] | [5] | [6] | [7] | [9] | [10] | [11] | [12] | [13] | [14]

CN(C)CCN(C)CCc1ccc(Cl)c(Cl)c1
inactive: [2] | [3] | [6] | [7] | [11] | [12] | [13] | [14]

COc1ccc(Cc2nccc3cc(OC)c(OC)cc23)cc1OC
inactive: [2] | [3] | [5] | [11] | [12] | [13]

C[C@H]1O[C@@H](O[C@H]2[C@@H](O)C[C@H](O[C@H]3[C@@H](O)C[C@H](O[C@H]4CC[C@@]5(C)[C@H](CC[C@@H]6[C@@H]5CC[C@]5(C)[C@@H](C7=CC(=O)OC7)CC[C@]65O)C4)O[C@@H]3C)O[C@@H]2C)C[C@H](O)[C@@H]1O
active: [1] 0.0098 µM | [4] 0.0864 µM | [5] 0.0299 µM | [6] 0.0473 µM | [7] 0.0219 µM | [9] 0.011 µM | [10] 0.0075 µM | [11] 0.0053 µM | [12] 0.841 µM | [16] 0.329 µM | [17] 0.465 µM | [18] 0.131 µM | [19] 0.185 µM | [20] 0.233 µM
inactive: [13]

Clc1ccc(CCC(Cn2ccnc2)Sc2c(Cl)cccc2Cl)cc1 (stereo not drawn)
active: [6] 20.9 µM | [9] 27.6 µM | [10] 37.2 µM
inactive: [8] | [11] | [12] | [13] | [14]

O=c1[nH]c2ccccc2n1C1CCN(CCCC(c2ccc(F)cc2)c2ccc(F)cc2)CC1
inactive: [2] | [12] | [13]
active: [7] 15.5 µM | [9] 17.4 µM

CNC(=O)c1ccc(N2C(=S)N(c3ccc(C#N)c(C(F)(F)F)c3)C(=O)C23CCC3)cc1F
active: [4] 19.2 µM | [11] 11.8 µM | [12] 13.2 µM | [14] 11.8 µM
inactive: [1] | [3] | [7]
